Test results reported in the supplement of paper PMC13380429.
Values without a mark were called inactive.

What follows are molecules tested on Vero E6 infected with SARS-CoV-2 (assay: inhibition of SARS-CoV-2 cytopathic effect; higher = more antiviral protection, active = above 15). Settings: 100 nM; 48 h.

Compound | inhibition of SARS-CoV-2 cytopathic effect [%]
COc1ccccc1N1CCN(CCCCNC(=O)c2ccc(-c3ccc(C(C)=O)cc3)cc2)CC1 | -4.98
Cc1ccc(C(=O)N(CCCN)[C@@H](c2nc3cc(Cl)ccc3c(=O)n2Cc2ccccc2)C(C)C)cc1 [ispinesib] | -2
CCCCCCNC(=O)n1cc(F)c(=O)[nH]c1=O [Carmofur] | 2.25
CN1CCN(CCCN2c3ccccc3Sc3ccc(S(=O)(=O)N(C)C)cc32)CC1 [thioproperazine] | 5.52
CC1(C)OC(=O)NC1=O [dimethadione] | 0.11
CN(C(=O)c1c(O)c2ccccc2n(C)c1=O)c1ccccc1 [roquinimex] | 2.85
COc1ccc(CC2NCCc3cc(OC)c(OC)cc32)cc1OC (stereo not drawn) [tetrahydropapaverine] | -0.93
O=C(Nc1nc2cccc(-c3ccc(CN4CCS(=O)(=O)CC4)cc3)n2n1)C1CC1 [filgotinib] | 4.15
C=CCSCC1Nc2cc(Cl)c(S(N)(=O)=O)cc2S(=O)(=O)N1 (stereo not drawn) [althiazide] | -0.07
Cc1c(Cl)cccc1S(=O)(=O)Nc1nc(NCCc2ccccc2)nc2c1CN(Cc1ccccc1)CC2 | 0.14
O=C(Nc1ccc(S(=O)(=O)C(F)(F)F)cc1)C1=CCN(c2ncccc2C(F)(F)F)CC1 | -1.04
CCC(=O)NO | 1.27
CCCCCCCCCCCCCCOC(=O)c1cccnc1 [myristyl-nicotinate] | 0.68
CCOC(=O)[C@H]1O[C@@H]1C(=O)N[C@@H](CC(C)C)C(=O)NCCC(C)C [aloxistatin] | 0.39
CCc1cc(-c2[nH]nc(C)c2-c2ccc3c(c2)OCCO3)c(O)cc1O | -0.23
CC1(C)Oc2ccc(C#N)cc2[C@@H](N2CCCC2=O)[C@@H]1O [levcromakalim] | 0.31
CC1(C)[C@@H](OC(=O)CCC(=O)O)CC[C@]2(C)[C@H]3C(=O)C=C4[C@@H]5C[C@@](C)(C(=O)O)CC[C@]5(C)CC[C@@]4(C)[C@]3(C)CC[C@@H]12 | 1.43

Compound | inhibition of SARS-CoV-2 cytopathic effect [%]
CC(C)C[C@H](NC(=O)[C@@H](O)[C@H](N)Cc1ccccc1)C(=O)O [ubenimex] | 2.6
Nc1ncnc2c1C(=O)N(c1ccc([C@H]3CC[C@H](CC(=O)O)CC3)cc1)CCO2 | -0.31
OCc1c[nH]c2ccccc12 [indole-3-carbinol] | -3.76
CCCCCCCCCCCCCCCC(=O)O[C@@H]1[C@@H](O)[C@@H](O)[C@@H]([C@H](NC(=O)[C@@H]2C[C@@H](CCC)CN2C)[C@H](C)Cl)O[C@@H]1SC [clindamycin-palmitate] | -3.02
Cc1ccccc1N1CCN(S(=O)(=O)C[C@]23CC[C@H](C[C@@H]2NC(=O)[C@@H](N)CCS(C)(=O)=O)C3(C)C)CC1 | 2.92
Cc1nnc(NS(=O)(=O)c2ccc(N)cc2)s1 [sulfamethizole] | 0.51
C[C@@H](NCCCc1cccc(C(F)(F)F)c1)c1cccc2ccccc12 [cinacalcet] | 0.77
CN(C)CCCCSC(=N)N | -2.41
COc1ccc([C@@H]2CC(=O)c3c(O)cc(O[C@@H]4O[C@H](CO)[C@@H](O)[C@H](O)[C@H]4O[C@@H]4O[C@@H](C)[C@H](O)[C@@H](O)[C@H]4O)cc3O2)cc1O [neohesperidin] | 2.24
NC(=O)CC[C@H](N)C(=O)O [L-glutamine] | 0.59
O=C1[C@H](CC[C@H](O)c2ccc(F)cc2)[C@@H](c2ccc(O)cc2)N1c1ccc(F)cc1 [ezetimibe] | -0.99
COC(=O)Nc1nc2cc(SC(C)C)ccc2[nH]1 [methiazole] | 2.08
Nc1nc(F)nc2c1ncn2[C@@H]1O[C@H](COP(=O)(O)O)[C@@H](O)[C@@H]1O [fludarabine-phosphate] | -0.32
CCN1CCC[C@H]1CNC(=O)c1c(O)c(Cl)cc(Cl)c1OC [raclopride] | -1.29
COc1ccc(C2CC(c3ccccc3)=NN2c2ccc(S(N)(=O)=O)cc2)cc1 (stereo not drawn) | 1.18
Cc1ncc(CO)c(/C=N/NC(=O)c2ccncc2)c1O [pyridoxal-isonicotinoyl-hydrazone] | -0.41
